This note sets out measurements from PubChem BioAssay AID1210 (NMMLSC, 2008).

The term inhibition denotes the drop in the measured response relative to a control, in per cent.

Sequence of Estrogen receptor beta (Homo sapiens) (Q92731 whole entry, looked up): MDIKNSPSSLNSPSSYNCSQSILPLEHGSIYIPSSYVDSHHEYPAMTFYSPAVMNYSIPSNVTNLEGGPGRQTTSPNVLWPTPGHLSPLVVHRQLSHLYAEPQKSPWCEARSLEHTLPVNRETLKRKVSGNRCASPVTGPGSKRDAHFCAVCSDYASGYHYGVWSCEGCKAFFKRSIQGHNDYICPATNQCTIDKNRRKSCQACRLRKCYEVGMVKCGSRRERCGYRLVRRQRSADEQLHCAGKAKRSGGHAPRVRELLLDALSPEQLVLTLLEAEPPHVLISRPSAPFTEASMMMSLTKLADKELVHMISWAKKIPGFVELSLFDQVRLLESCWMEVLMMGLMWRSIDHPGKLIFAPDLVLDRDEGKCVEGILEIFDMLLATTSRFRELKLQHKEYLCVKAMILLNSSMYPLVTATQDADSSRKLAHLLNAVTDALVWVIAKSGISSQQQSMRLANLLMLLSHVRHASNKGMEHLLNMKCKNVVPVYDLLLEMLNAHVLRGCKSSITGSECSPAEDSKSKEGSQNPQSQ

The test concerns the target Estrogen receptor beta (Homo sapiens) (UniProt Q92731). Nature of the test: displacement of fluorescent estrogen from ERbeta – cell-based, Cos7 ERbeta-GFP, flow cytometry, primary screen (AID 1210).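 Further: 0% = DMSO vehicle wells and 100% = complete loss of labeled estradiol signal.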 The following applies: fluorescent estrogen binding, ligand binding inhibition, at 0.1 µM, stronger effect = higher value. (In general: In flow cytometry, cells or beads pass a laser one at a time.)
In turn, `COCc1cc(=O)n2c(-c3ccc(C)cc3)n[nH]c2n1` came in with an inhibition of 39%.

As to `CCOc1ccc(C2C3=C(Nc4nc(N)[nH]c(=O)c42)c2ccccc2C3=O)cc1` (centres undefined), the inhibition came out at 39%.

Take `COc1cc2c3c(c1)/C(=C1/SC(NC(C)=O)=NC1=O)C(=O)N3C(C)(C)C=C2C`: the inhibition worked out at 4%.

Turning to `Cc1cc(C(=O)Nc2sc3c(c2C#N)CCC3)no1`, the inhibition was 23%.

For the compound `CCCc1nc2sc3ccccc3c(=O)c2c(=O)n1Cc1ccco1`, the inhibition came out at 5%.

`O=C(c1cc2ncc(Br)cn2n1)N1CCOCC1`: the inhibition was 41%.

Consider `C/C(N)=C(/C#N)C(=O)CSc1nnc(Cc2ccccc2F)n1N`, for which the inhibition amounted to 7%.

Turning to `Cc1ccc(N=Cc2c(O)n(-c3ccc4c(c3)OCO4)c(=O)c3ccccc23)cc1`, the inhibition came out at 21%.

`COc1cc(NC(=O)COc2ccc(-n3cnnn3)cc2)c(OC)cc1Cl` returned an inhibition of 17%.

Compound `CC(C)(C)c1nnc2sc(SC/C(O)=C(\C#N)c3nc4ccccc4[nH]3)nn2c1=O` yielded an inhibition of 15%.

`COc1ccc(C2C=C(c3ccc(Cl)cc3)Nc3nc(NC(C)=O)nn32)cc1` (centres undefined) registered an inhibition of 21%.

For the compound `O=C1C=CC(O)(c2cc(=O)c3c(O)cc(O)cc3o2)C=C1`, the inhibition was 8%.

As to `O=c1[nH]c(N/N=C/c2ccc(O)cc2)nc2ccccc12`, the inhibition came to 13%.

As to `Cn1nnnc1SCC(=O)Nc1nc(-c2ccccc2)c(-c2ccccc2)o1`, the inhibition came out at 32%.

Regarding `CCCCCc1nnc(NC(=O)Cc2cccs2)s1`, the inhibition was 5%.

Compound `O=C1C(c2ccnc3ccccc23)=C(O)c2ccccc21` displayed an inhibition of 18%.

On to `COc1cccc2cc3c(=O)n(-c4ccccc4)nc-3oc12`, for which the inhibition was determined as 12%.

Turning to `C=C(C)CNC(=S)NNC(=O)CCn1c2cc(Cl)ccc2c2ccc(Cl)cc21`, the inhibition was found to be 20%.

Take `CC(=O)c1sc2nc(SCC(=O)N3CCCCC3)[nH]c(=O)c2c1C`: the inhibition worked out at 12%.

For the compound `Cc1nn(-c2ccccc2)c(Cl)c1/C=N/Nc1ccc(S(=O)(=O)Nc2ccccc2C(=O)O)cc1[N+](=O)[O-]`, the inhibition was 53%.

Turning to `Oc1ccc(C=Nc2ccc(N3CCOCC3)cc2)c(O)c1`, the inhibition worked out at 63%.

The compound `CC(=O)NC12CC3CC(C1)CC(C(=O)OCC(=O)Nc1ncc(Cl)c(C)c1Cl)(C3)C2` had an inhibition of 3%.

`COc1ccc(OC)c(C2Nc3c(Cl)ccc(C(=O)O)c3C3C=CCC32)c1` (centres undefined): the inhibition was found to be 52%.

Compound `O=C(CSc1ccc(Cl)cc1)c1ccco1` gave an inhibition of 53%.

As for `O=C(c1cccc(F)c1)N1CCN(C(=O)c2cc3ncc(Br)cn3n2)CC1`, the inhibition came to 38%.

Consider `CC(Cc1ccc(O)c(O)c1)C(C)Cc1ccc(O)c(O)c1` (centres undefined), for which the inhibition was 18%.

With `O=C1c2ccccc2NC(c2ccc(O)cc2)N1/N=C/c1ccc(O)cc1` (centres undefined), the inhibition turned out to be 1%.

The compound `COc1ccc(CNC(=O)c2cc(-c3cccs3)on2)cc1` gave an inhibition of 23%.

`Cc1nc2sccn2c1-c1nc(-c2cc3ccccc3o2)cs1` had an inhibition of 9%.

In turn, `C=CCn1c(COc2ccccc2F)nnc1SCC(=O)NC(=O)NCc1ccco1` gave an inhibition of 2%.

Compound `COc1ccc(-c2ccc(-c3noc(-c4cccs4)n3)c(OC)n2)cc1` yielded an inhibition of 20%.

Compound `Cc1cc(N)ccc1N=Nc1c(C)n(C)n(-c2ccccc2)c1=O` yielded an inhibition of 31%.

The compound `O=C1c2ccccc2C(=O)N1CCCc1nc2ccccc2c(=O)n1CCCn1ccnc1` had an inhibition of 20%.

Consider `Cc1oc(-c2ccc(Cl)cc2)cc1-c1nn2c(-c3ccoc3C)nnc2s1`, for which the inhibition came out at 29%.

The compound `Cc1ccc(C(=O)ONc2ccc(N=NC(=O)c3ccccc3O)cc2)cc1` registered an inhibition of 28%.

In turn, `Clc1ccc2c(c1)[C@H]1OCC[C@H]1[C@@H](c1ccco1)N2` displayed an inhibition of 4%.

Regarding `O=C1CC(=O)N2N=C(c3ccc([N+](=O)[O-])cc3)SC2=N1`, the inhibition is 19%.

In turn, `Cc1cc(-c2nnc3sc(-c4ccc(Cl)cc4Cl)nn23)n[nH]1` came in with an inhibition of 38%.

The compound `Cc1cc(=O)[nH]c(SCC(=O)NCc2ccco2)n1` registered an inhibition of 3%.
